# A selection: hits, their analogues and other compounds. The true share with any hit is near 2.4%.
# EP2 mod: EP2 receptor modulators, cAMP readout, primary screen, cell-based, HTRF cAMP, PGE2 stimulation; Prostaglandin E2 receptor EP2 subtype (Homo sapiens), P43116; EP2-expressing cells, cAMP HTRF FRET, PGE2 co-stimulation; induction, % at 25 µM; actives 0.83% (n = 260,000); AID 940, 2007;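 active = compounds whose cAMP rise, as percent of the full-agonist control response, exceeds 60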;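 also: rat C6 glioma line stably carrying human EP2 under a CMV promoter; the protocol text gives 20 µM as final concentration; 100% = response of wells given 1 µM PGE2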
# Target sequence (P43116 whole entry, looked up): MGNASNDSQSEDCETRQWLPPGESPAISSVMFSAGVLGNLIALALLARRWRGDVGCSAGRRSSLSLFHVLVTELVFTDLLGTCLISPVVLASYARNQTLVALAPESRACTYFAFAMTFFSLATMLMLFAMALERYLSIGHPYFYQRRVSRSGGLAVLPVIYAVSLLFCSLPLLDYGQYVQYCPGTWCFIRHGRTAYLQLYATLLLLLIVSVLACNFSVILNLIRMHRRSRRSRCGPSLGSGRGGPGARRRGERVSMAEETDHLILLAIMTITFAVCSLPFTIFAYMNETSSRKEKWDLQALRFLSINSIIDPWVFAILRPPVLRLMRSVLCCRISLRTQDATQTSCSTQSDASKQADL
# INS promoter inh: inhibitors of insulin promoter-driven GFP, primary screen, imaging, TRM-6 cells (human fetal islet line), eGFP reporter, cell count; reporter expression induced with tamoxifen; inhibition, % at 2 µM; actives 0.9% (n = 130,000);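 active = inhibition above the mean plus 3 SD, with well images judged a real hit on visual review, cut at about 60% in these data, passing the limit was not always enough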
# S1P4 antag: S1P4 receptor antagonists, primary screen, cell-based; Sphingosine 1-phosphate receptor 4 (Homo sapiens), O95977; S1P4-expressing cells, antagonist mode, reporter read-out; inhibition, % at 4.98 µM; actives 0.26% (n = 220,000); AID 1510, 2009; in the data active = inhibition above about 29%;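 also: 0% = wells stimulated with agonist and 100% = vehicle wells without agonist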
# PGE2 EP2 inh: human EP2 receptor antagonists, primary screen, TR-FRET cAMP, C6 glioma cells; C6 glioma cells expressing human EP2; cells stimulated with saturating PGE2; inhibition, % at 25 µM; actives 0.52% (n = 260,000); AID 1422, 2008;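 active = percent inhibition above 40 after rounding to a whole number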;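 also: rat C6 glioma host cells with rolipram phosphodiesterase inhibitor present; the protocol text gives 20 µM as final concentration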
# S1P3 antag: S1P3 receptor antagonists, primary screen, cell-based; Sphingosine 1-phosphate receptor 3 (Homo sapiens), Q99500; CHO S1P3 NFAT-BLA reporter, FRET fluorescence, antagonist mode; inhibition, % at 4.98 µM; actives 0.27% (n = 170,000); AID 485, 2006;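 active = inhibition above the plate cutoff, the mean inhibition of test wells on that plate plus 3 SD, cut at about 28% in these data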;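 also: cells challenged with S1P at its EC80 of 0.8 µM; blue over green emission ratio from cleaved BLA substrate after 4 h stimulation; 0% = S1P-stimulated wells and 100% = unstimulated DMSO-only wells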
# S1P4 agonist: S1P4 receptor agonists, primary screen, cell-based; Sphingosine 1-phosphate receptor 4 (Homo sapiens), O95977; S1P4-expressing cell line, agonist reporter assay; activation, % at 4.98 µM; actives 0.35% (n = 220,000); AID 1509, 2009; in the data active = activation above about 11%;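 also: 0% = DMSO vehicle and 100% = reference agonist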
# EP2 confirm: cAMP induction in EP2, EP4, beta2-AR and parental cells, confirmation, counter-screen for EP2 modulator project, cell-based, five parallel assays, C6 glioma, HEK293 | calls only at 20 µM (by protocol) | actives 47% (n = 1,300) | AID 1080, 2008 | shares compounds with EP2 mod | cAMP HTRF induction; plus low (about EC15) PGE2 agonist;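 active = cAMP induction above 50% in the main assay while under 30% in all four parallel counter assays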;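 also: rat C6 glioma cells stably expressing human EP2 receptor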
# * hit, by the source's call; i = inactive; · = not tested or not shown; + = active, no number; ! = not active in a repeat.
SMILES,EP2 mod,INS promoter inh,S1P4 antag,PGE2 EP2 inh,S1P3 antag,S1P4 agonist,EP2 confirm
CS(=O)(=O)N1CCCc2cc(C(O)CN3CCCC3)ccc21 (stereo unspecified),-32,·,·,6,·,·,·
Cc1nn(-c2ccccc2)c2[nH]c(=O)c(CNCc3ccccc3F)cc12,16,·,·,15,·,·,·
C1=C(c2ccccc2)Nc2ccccc2N=C1c1ccccc1,66*,7,-29,3,13,0,+
COc1ccc(NC(=O)C2CC(=O)NC(Nc3cccc(C)c3)=N2)cc1 (stereo unspecified),-3,5,2,10,-5,-2,·
Cc1ccc(-c2csc(N/N=C/c3ccco3)n2)cc1,-5,-12,-12,4,·,0,·
Cc1ccc2cc(CN(CCCN3CCOCC3)C(=O)Nc3ccc(Cl)cc3)c(=O)[nH]c2c1C,-42,·,·,20,·,·,·
Cc1cccc(C)c1OCc1nnc(SCC(=O)Nc2nccs2)n1-c1ccccc1,51,21,-31,-2,17,-2,i
CC(C)(Sc1ccc(CCN(CCCCC2CCCCC2)C(=O)NC2CCCCC2)cc1)C(=O)O,66*,·,·,13,·,·,i
CCOC(=O)CC(=O)CSc1nc(-c2ccc3c(c2)OCO3)cc(C(F)(F)F)c1C#N,68*,-74,-10,7,·,1,i
CCOC(=O)c1c(-c2cccc([N+](=O)[O-])c2)csc1N,56,-19,-16,2,15,1,·
S=C(Nc1ccc(Cl)cc1)N1CCC(c2nc3ccccc3s2)CC1,-85,·,·,9,·,·,·
COc1ccccc1NC(=O)c1sc(NC(=O)Cc2ccccc2)c(C#N)c1C,15,·,·,10,·,·,·
CC1CCc2c(sc(N)c2C(=O)OC(C)C)C1 (stereo unspecified),68*,7,6,12,·,1,i
Cc1ccc(C2CC2c2n[nH]c(=S)n2-c2ccc(C)cc2)cc1 (stereo unspecified),58,26,0,2,·,1,i
CCc1ccc(N(C(=O)c2snc(C(N)=O)c2N)C(C(=O)NC2CCCC2)c2ccc(C)o2)cc1 (stereo unspecified),45,·,·,9,·,·,·
CCC1COC(c2cccn2Cc2ccc(Cl)cc2)=N1 (stereo unspecified),65*,18,-14,3,-10,0,i
CCc1nnc(NC(=O)CSc2nnc(-c3ccncc3)n2CC)s1,7,·,·,8,·,·,·
Cc1cccc2cc(CN(Cc3nnnn3Cc3ccc(F)cc3)C3CCCCC3)c(=O)[nH]c12,-10,·,·,20,·,·,·
O=C(NCc1cccnc1)/C(=C/c1ccc(-c2cccc(C(F)(F)F)c2)o1)NC(=O)c1ccccc1,38,-56,-2,·,·,2,·
S=c1[nH]nc(-c2cc(-c3ccccc3)n[nH]2)n1/N=C/c1ccccc1,21,·,-13,7,2,1,·
Cc1ccc2nc(SCC(=O)OCc3ccccc3)c(C#N)cc2c1,38,·,·,12,·,·,·
CCOP(=O)(OCC)c1nc(-c2ccccc2)oc1NCc1ccccc1,81*,-17,-8,4,4,1,+
O=C(CN1CCC(c2ccc3c(c2)OCO3)CC1)N1CCOCC1,-28,·,·,·,·,·,·
Cc1sc2ncnc(N(C)Cc3cccs3)c2c1C,52,46,-1,14,·,0,+
CCCn1c(-c2ccccc2N)n[nH]c1=S,-1,·,·,12,·,·,·
SMILES,EP2 mod,INS promoter inh,S1P4 antag,PGE2 EP2 inh,S1P3 antag,S1P4 agonist,EP2 confirm
Cc1cc(NC(=O)c2cc(-c3ccncc3)nc3c(C)cccc23)no1,65*,-124,-1,12,6,0,i
CCOC(=O)c1c(Nc2ccccc2)sc(/C=C2\C=Nc3ccccc32)c1O,-8,21,-12,8,·,-3,·
NC(=O)CC(NC(=O)c1ccccc1)c1ccc(NCc2ccc(F)cc2)c([N+](=O)[O-])c1 (stereo unspecified),-34,·,·,15,·,·,·
O=C(CSc1nc(Cc2ccccc2)nc2ccccc12)c1ccc2c(c1)OCCO2,66*,·,-8,5,·,0,+
CCc1ccc2[nH]c(=O)c(CN(Cc3nnnn3C3CCCC3)C3CCCCC3)cc2c1,74*!,0,-9,12,-15,0,+
O=C(Nc1cccc(Cl)c1N1CCCCC1)c1ccc2c(c1)OCCO2,74*,-4,-17,5,7,-2,i
Cc1scc(-c2n[nH]c(=S)n2Cc2ccccc2)c1C,51,16,-6,2,-14,0,i
O=c1nc(-c2ccccc2)cc(-c2ccccc2)[nH]1,65*,·,-21,10,-24,0,i
Nc1n[nH]c2c1C1(CCCCC1)Cc1ccccc1-2,74*,41,-14,4,-14,-1,+
CC(=O)N1N=C2/C(=C/c3ccccc3)CCCC2C1c1ccccc1 (stereo unspecified),70*,-38,-36,8,-18,0,i
O=C(Nc1nc2c(s1)CCc1ccccc1-2)c1cccs1,-47,-200,4,16,·,4,·
CCCCNc1nc(-c2ccccc2)c(C(=O)OCC)cc1C#N,65*,-43,-18,6,·,1,+
CCOC(=O)Nc1sc2c(c1C(=O)OCC)CCC2,74*,-64,-16,4,·,1,i
Oc1ccc(/C=N/N2CCN(C3c4ccccc4-c4ccccc43)CC2)c(O)c1,66*,-25,10,6,-7,-2,i
COc1ccc(Cc2n[nH]c(=S)n2Cc2ccccc2)cc1Cl,53,11,6,2,6,0,i
CCc1cc2cc3c(cc2nc1SCC(=O)Nc1ccc2c(c1)OCO2)OCCO3,-58,·,·,16,·,·,·
CC(=O)c1ccc(-n2c(C)ccc2-c2ccccc2)cc1,90*,·,3,4,·,-1,+
O=S1(=O)CCN(Cc2cccc(Cl)c2)CC1,86*,5,-8,8,·,0,i
Cc1cc(-c2cc(N)c(=O)n(CC(=O)Nc3cccc4c3CCCC4)n2)c(C)o1,-33,·,·,6,·,·,·
COc1ccc2c(C)cc(SCC(=O)Nc3ncc(Cl)cc3Cl)nc2c1,68*,-24,6,14,-4,-2,i
COc1ccccc1NC(=O)N(CCc1ccccc1)Cc1cc2c(C)cc(C)cc2[nH]c1=O,17,·,·,13,·,·,·
